Experimental data from PubChem BioAssay (NCATS).
Results filed as inconclusive are left out. A call without a number means that no potency is given here. The source made the active and inactive calls. Calls follow the shape of the dose curve; as a rule, active = well fitted inhibition curve with a large enough effect; inconclusive = small, poorly fitted or top-dose-only effect; inactive = flat fitted curve, though single readings scatter.

What follows are compounds tested on AS120 (assay: qHTS profiling for inhibitors of Plasmodium falciparum proliferation (AID 504749; also: nearly all actives have a fitted effect of over 60% in size)). Conditions: P. falciparum in erythrocytes, SYBR Green DNA, 72 h; series mostly up to 28.7 µM.
In short: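 Readout was DNA-dye fluorescence from lysed cultures, ex 485/em 535 nm. Parasitized red cells had grown 72 h with compound; data scaled between 0.29 uM artemisinin and DMSO wells and corrected using vehicle-only plates.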
Potency is read from the fitted curve at half-maximal effect.

Row | Compound | Potency
1 | Cn1nnc2c(C(N)=O)ncn2c1=O | inactive
2 | CC(C)OC(=O)C(C(=O)OC(C)C)=C1SC=CS1 | inactive
3 | CC1=NN(c2ccccc2)C(=O)C1 | inactive
4 | COC(=O)Nc1nc2ccc(Sc3ccccc3)cc2[nH]1 | inactive
5 | CCc1c2c(nc3ccc(OC(=O)N4CCC(N5CCCCC5)CC4)cc13)-c1cc3c(c(=O)n1C2)COC(=O)[C@]3(O)CC | inactive
6 | Cc1noc(NS(=O)(=O)c2ccc(N)cc2)c1C | inactive
7 | CN1CCN(c2c(F)cc3c(=O)c(C(=O)O)cn4c3c2OCN4C)CC1 | inactive
8 | S=P(N1CC1)(N1CC1)N1CC1 | inactive
9 | CC[C@H](NC(C)C)[C@H](O)c1ccc(O)c2[nH]c(=O)ccc12 | inactive
10 | CC[C@H](C)C(=O)O[C@H]1C[C@@H](C)C=C2C=C[C@H](C)[C@H](CC[C@@H]3C[C@@H](O)CC(=O)O3)[C@H]21 | inactive
11 | CC(C)(Sc1cc(C(C)(C)C)c(O)c(C(C)(C)C)c1)Sc1cc(C(C)(C)C)c(O)c(C(C)(C)C)c1 | inactive
12 | Cc1ncc([N+](=O)[O-])n1CCO | inactive
13 | CCCc1cc(C(N)=S)ccn1 | inactive
14 | CCCN[C@H]1CCc2nc(N)sc2C1 | inactive
15 | COC(=O)Nc1nc2ccc(C(=O)c3ccccc3)cc2[nH]1 | inactive
16 | CC(C)(C#N)c1cc(Cn2cncn2)cc(C(C)(C)C#N)c1 | inactive
17 | COc1c(N2CCNC(C)C2)c(F)cc2c(=O)c(C(=O)O)cn(C3CC3)c12 (centres undefined) | inactive
18 | O=C(O)c1cc(=O)[nH]c(=O)[nH]1 | inactive
19 | CNS(=O)(=O)Cc1ccc2[nH]cc(CCN(C)C)c2c1 | inactive
20 | CCOc1cc(N)c(Cl)cc1C(=O)NCC1CN(Cc2ccc(F)cc2)CCO1 (centres undefined) | 8910 nM (active)
21 | CCC(C)(C)c1ccc(CC(C)CN2C[C@@H](C)O[C@@H](C)C2)cc1 (some centres undefined) | inactive
22 | CN(C)c1ccc(C(=C2C=CC(=[N+](C)C)C=C2)c2ccc(N(C)C)cc2)cc1 | 447 nM (active)
23 | COc1ccc(C(=O)CC(=O)c2ccc(C(C)(C)C)cc2)cc1 | inactive
24 | CCc1cc(C(N)=S)ccn1 | inactive
25 | NC(=O)N1c2ccccc2CC(=O)c2ccccc21 | inactive
26 | Cc1nnc(NS(=O)(=O)c2ccc(N)cc2)s1 | inactive
27 | CCN(C)C(=O)Oc1cccc([C@H](C)N(C)C)c1 | inactive
28 | CNC1CCCN(c2c(F)cc3c(=O)c(C(=O)O)cn(C4CC4)c3c2OC)C1 (centres undefined) | inactive
29 | COc1cc(NCc2ccc3nc(N)nc(N)c3c2C)cc(OC)c1OC | 1000 nM (active)
